Source: PubChem BioAssay (EPA / NIEHS)
Some compounds were tested as several samples or in several runs, with calls that do not always agree. Active and inactive are the calls of the source. Rule for the calls: active = hit-call score of the fitted dose curve at least 0.9, where 1 is the maximum; inactive = score below 0.9.

Read-out: CD38, CD38 (gene 952)
Test: BSK_SAg_CD38: BioMAP Diversity Plus: SAg Assay for CD38 Biomarker Activity (AID 2283087)
Settings: primary human HUVEC with PBMC; actives raise or lower the signal
Protocol: BSK_SAg is a cell-based, multiplexed-readout assay that uses umbilical vein endothelium and peripheral blood mononuclear cells, a human vascular primary cell co-culture, with measurements taken at 24 hours after chemical dosing in a 96-well plate.BSK_SAg_CD38 is one of 10 assay component(s) measured or calculated from the BSK_SAg assay. It is designed to make measurements of enzyme-linked immunosorbent assay, a form of binding reporter, as detected with fluorescence intensity signals by Enzyme-linked immunosorbent assay technology.Data from the assay component BSK_SAg_CD38 was analyzed into 1 assay endpoint. This assay endpoint, BSK_SAg_CD38, was analyzed with bidirectional fitting relative to DMSO as the negative control and baseline of activity. Using a type of binding reporter, gain or loss-of-signal activity can be used to understand changes in the signaling as they relate to the gene CD38. Furthermore, this assay endpoint can be referred to as a primary readout, because this assay has produced multiple assay endpoints where this one serves a signaling function. To generalize the intended target to other relatable targets, this assay endpoint is annotated to the cytokine intended target family, where the subfamily is other cytokine.
The levels of cell surface (or secreted, indicated by the prefix "s") biomarker endpoints were measured by ELISA. Overt cytotoxicity to cells in confluent adherent cultures (all systems other than the BT system) was assessed by measuring total protein levels using sulforhodamine B (SRB) staining in parallel cultures at the time of biomarker measurements, indicated as SRB endpoints. For proliferation assays for adherent cell types, individual cell types are cultured at sub-confluence and relative cell numbers quantified by SRB staining at time points optimized for each system (48 h: 3C and CASM3C systems; 72 h: BT and HDF3CGF systems; 96 h: SAg system). SRB was performed by staining cells with 0.1% SRB after fixation with 10% TCA and reading wells at 560 nm.Viability and proliferation of PBMC (T cells) was quantified by Alamar Blue reduction for the SAg and BT systems. For PBMC viability (referred to as PBMC Cytotoxicity within the assay endpoint names), cells were plated (75,000/well in a 96-well plate) and then chemical samples added for 1 h before addition of activators, SEB and TSST-1 (20 ng/mL final concentration each). Cells were incubated for 90 h. Then, Alamar Blue (20 uL/well) (Invitrogen, Cat DAL1100) was added for 6 h, and the plates were read with a fluorescence microplate reader at 546/580 nm (excitation/emission). For PBMC proliferation, cells were plated and activated as above but incubated for only 16 h prior to addition of Alamar Blue. Plates were read after 6 h.

SMILES	outcome	AC50
OCCC(F)(F)C(F)(F)C(F)(F)C(F)(F)F	inactive	0.234 µM (active)
CCCCC(CC)C(=O)OCCOCCOCCOC(=O)C(CC)CCCC (stereo not given)	inactive	
CC(C)C(=O)Nc1ccc([N+](=O)[O-])c(C(F)(F)F)c1		14.7 µM (active)
OC[C@H]1O[C@@](CO)(O[C@H]2O[C@H](CO)[C@@H](O)[C@H](O)[C@H]2O)[C@@H](O)[C@@H]1O	inactive	
C[C@@H](Oc1ccc(CNC(=O)c2cccnc2Oc2ccc3c(c2)OCO3)c(F)c1)C(=O)O	inactive	
COS(C)(=O)=O	inactive	
OC[C@H]1O[C@@H]2O[C@H]3[C@H](O)[C@@H](O)[C@@H](O[C@H]4[C@H](O)[C@@H](O)[C@@H](O[C@H]5[C@H](O)[C@@H](O)[C@@H](O[C@H]6[C@H](O)[C@@H](O)[C@@H](O[C@H]7[C@H](O)[C@@H](O)[C@@H](O[C@H]1[C@H](O)[C@H]2O)O[C@@H]7CO)O[C@@H]6CO)O[C@@H]5CO)O[C@@H]4CO)O[C@@H]3CO	inactive	
CCCCCCCCCCCCCCCCOS(=O)(=O)O		5.57 µM (active)
Cc1nc(-c2ccccn2)ncc1C(=O)Nn1cc(C)c2cc(F)ccc21	inactive	
CCCCCCCC/C=C\CCCCCCCC(=O)OC[C@@H](O)[C@H]1OC[C@H](O)[C@H]1O	inactive	
OC(Cn1cncn1)(Cn1cncn1)c1ccc(F)cc1F	inactive	
Cc1cccc(O)c1C	inactive	
CCCCCCCCCCCCCCO		31.1 µM (active)
FC(F)(F)COC(OCC(F)(F)F)OCC(F)(F)F	inactive	
O=C(O)c1ccc2c(c1)nc(C(=O)NC1CCN(C3CC3)CC1)n2Cc1cc(-c2ccc(Cl)s2)on1	inactive	
OCCOCCOCCO	inactive	
CCOC(N)=O	inactive	
O=C(Cl)C(F)(F)C(F)(F)C(F)(F)C(=O)Cl	inactive	
COc1cc2c(c(OC)c1OC)-c1ccc(OC)c(=O)cc1[C@@H](NC(C)=O)CC2		0.148 µM (active)
NCC(F)(F)C(F)(F)C(F)(F)C(F)(F)F	inactive	

SMILES	outcome	AC50
c1ccc2cc3ccccc3cc2c1	inactive	
O=C(O)c1cccc(C[C@@H]2COc3ccc(OCc4nc5cc(F)ccc5s4)cc3[C@@H]2O)c1	inactive	
Cc1nccn1-c1ccc(Sc2cccc(C3(C(N)=O)CCOCC3)c2)cc1		5.57 µM (active)
COCc1nnc(-c2ccc[n+]([O-])c2)n1-c1c(Cl)c(Cl)cc2[nH]c(=O)c(=O)[nH]c12	inactive	
NNC(=O)c1ccncc1	inactive	
CC(C)CC(C)O (stereo not given)	inactive	
CCn1nc(C)c2c1C(=O)NCC(c1ccc(O)cc1)=N2		8.91 µM (active)
OCC(CO)(CO)CO	inactive	
Cc1ncc([C@@H](CCCCCCc2ccc3c(n2)NCCC3)CC(=O)O)cn1	inactive	
CCCc1ccccc1	inactive	
O=S(=O)(O)CCC(F)(F)C(F)(F)C(F)(F)C(F)(F)C(F)(F)C(F)(F)F	inactive	
CNC(C)=O	inactive	
CC(C)c1nnc2ccc(-c3ocnc3-c3cc(F)ccc3F)cn12	inactive	
CCN(CC)C(=S)SSC(=S)N(CC)CC		31.7 µM (active)
O=c1[nH]cnc2c1ncn2[C@H]1CC[C@@H](CO)O1	inactive	
O=C(O)[C@H](O)[C@@H](O)C(=O)O	inactive	
CCCCCCCC1CCC(=O)O1 (stereo not given)	inactive	
Cn1c(=O)c2[nH]cnc2n(C)c1=O	inactive	
NC(=O)N(O)[C@@H]1COc2cc(OCc3ccccc3)ccc21	inactive	
